# In the supplement of paper PMC8728848:
# This excerpt belongs to a sample that is enriched for the strongest signals.
# B1: Unk16A (Cellvibrio mixtus), Q336L6 (protein)
# chain: VAYNTTGASSSAASSSAPSSASSSSSSAAPVLLSQGRPVTASSNFQPAANAVDGNGGTRWESTHGVSPSWIMVDLGSSKNLSQVIIDWEAANAANYLVQASNNGMSWTTLKIITTGAFGDRTDTHSVAGNYRYVRIYATARSAGNQWGYSIWELKITGN
# B2: Malectin (Homo sapiens), Q14165 (protein)
# chain: MLGAWAVEGTAVALLRLLLLLLPPAIRGPGLGVAGVAGAAGAGLPESVIWAVNAGGEAHVDVHGIHFRKDPLEGRVGRASDYGMKLPILRSNPEDQILYQTERYNEETFGYEVPIKEEGDYVLVLKFAEVYFAQSQQKVFDVRLNGHVVVKDLDIFDRVGHSTAHDEIIPMSIRKGKLSVQGEVSTFTGKLYIEFVKGYYDNPKVCALYIMAGTVDDVPKLQPHPGLEKKEEEEEEEEYDEGSNLKKQTNKNRVQSGPRTPNPYASDNSSLMFPILVAFGVFIPTLFCLCRL
# B3: Dectin-1 (Homo sapiens), Q9BXN2 (protein)
# chain: TMAIWRSNSGSNTLENGYFLSRNKENHSQPTQSSLEDSVTPTKAVKTTGVLSSPCPPNWIIYEKSCYLFSMSLNSWDGSKRQCWQLGSNLLKIDSSNELGFIVKQVSSQPDNSFWIGLSRPQTEVPWLWEDGSTFSSNLFQIRTTATQENPSPNCVWIHVSVIYDQLCSVPSYSICEKKFSM
# B4: Lam16A (Thermotoga maritima), Q9WXN1 (protein)
# chain: EQINNGTFDEPIVNDQANNPDEWFIWQAGDYGISGARVSDYGVRDGYAYITIADPGTDTWHIQFNQWIGLYRGKTYTISFKAKADTPRPINVKILQNHDPWTNYFAQTVNLTADWQTFTFTYTHPDDADEVVQISFELGEGTATTIYFDDVTVSPQ
# B5: Cel5A (Clostridium thermocellum), P16218 (protein)
# chain: AVGEKMLDDFEGVLNWGSYSGEGAKVSTKIVSGKTGNGMEVSYTGTTDGYWGTVYSLPDGDWSKWLKISFDIKSVDGSANEIRFMIAEKSINGVGDGEHWVYSITPDSSWKTIEIPFSSFRRRLDYQPPGQDMSGTLDLDNIDSIHFMYANNKSGKFVVDNIKLIGATSDPTPSIKHGDLNFDNAVNSTDLLMLKRYILKSLELGTSEQEEKFKKAADLNRDNKVDSTDLTILKRYLLKAISEIPI
# B6: Cel5A (Cellvibrio mixtus), A0A266Q9Z0 (protein)
# chain: TSVAGCSGVTAWNSTAVYTGGNEVVRNGVKYQAKWWTQGQDPVTNSSADGVWANKGQC
# Assays:
# Assay in all cases: glycan array binding signal (z-score within array); higher = stronger binding
# Settings in all cases: glycan notation: IUPAC condensed, linker removed
# Glc(a1-2)Glc(a1-2)Glc = target: Glc(a1-2)Glc(a1-2)Glc
# Procedure, shortened: (§1)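 The Consortium for Functional Glycomics database supplied 3228 glycan arrays, of which those lacking an available protein sequence were dropped. The binding signal, a within-array Z-score, was averaged across arrays of the same protein sequence and across linkers. Negative scores can be read as non-binding.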
# [1] = target: Glc(a1-4)Glc(a1-4)Glc(a1-4)Glc(a1-4)Glc(a1-4)Glc(a1-4)Glc(a1-4)Glc(a1-4)Glc(a1-4)Glc
# Procedure, shortened: as §1
# [2] = target: Glc(b1-2)Glc(b1-2)Glc(b1-2)Glc(b1-2)Glc
# Procedure, shortened: as §1
# [3] = target: Glc(b1-2)Glc(b1-2)Glc(b1-2)Glc(b1-2)Glc(b1-2)Glc(b1-2)Glc(b1-2)Glc(b1-2)Glc
# Procedure, shortened: as §1
# [4] = target: Glc(b1-2)Glc(b1-2)Glc(b1-2)Glc(b1-2)Glc(b1-2)Glc(b1-2)Glc(b1-2)Glc(b1-2)Glc(b1-2)Glc(b1-2)Glc
# Procedure, shortened: as §1
# [5] = target: Glc(b1-3)[Glc(b1-6)]Glc(a1-3)Glc(b1-3)[Glc(b1-6)]Glc
# Procedure, shortened: as §1
# [6] = target: Glc(b1-4)Glc(b1-4)Glc(b1-3)Glc
# Procedure, shortened: as §1
# [7] = target: Glc(b1-4)Glc(b1-4)Glc(b1-4)Glc(b1-4)Glc
# Procedure, shortened: as §1
# [8] = target: Glc(b1-4)Glc(b1-4)Glc(b1-4)Glc(b1-4)Glc(b1-4)Glc(b1-4)Glc(b1-4)Glc(b1-4)Glc(b1-4)Glc
# Procedure, shortened: as §1
# [9] = target: Glc(b1-4)Glc(b1-4)Glc(b1-4)Glc(b1-4)Glc(b1-4)Glc(b1-4)Glc(b1-4)Glc(b1-4)Glc(b1-4)Glc(b1-4)Glc(b1-4)Glc(b1-4)Glc
# Procedure, shortened: as §1
# Glc(b1-6)Glc(b1-6)Glc = target: Glc(b1-6)Glc(b1-6)Glc
# Procedure, shortened: as §1
# [10] = target: Glc(b1-6)Glc(b1-6)Glc(b1-6)Glc(b1-6)Glc(b1-6)Glc(b1-6)Glc(b1-6)Glc(b1-6)Glc(b1-6)Glc
# Procedure, shortened: as §1
# [11] = target: Glc(a1-3)Glc(a1-3)Man(a1-2)Man(a1-2)Man(a1-3)[Man(a1-3)[Man(a1-6)]Man(a1-6)]Man(b1-4)GlcNAc
# Procedure, shortened: as §1
# [12] = target: Glc(a1-4)Glc(a1-4)Glc(a1-4)Glc(a1-4)Glc
# Procedure, shortened: as §1
# [13] = target: Glc(a1-4)Glc(a1-4)Glc(a1-4)Glc(a1-4)Glc(a1-4)Glc(a1-4)Glc
# Procedure, shortened: as §1
# [14] = target: Glc(b1-3)Glc(b1-3)Glc(b1-3)Glc
# Procedure, shortened: as §1
# Glc(b1-4)Glc(b1-4)Glc = target: Glc(b1-4)Glc(b1-4)Glc
# Procedure, shortened: as §1
# Glc(a1-4)Glc = target: Glc(a1-4)Glc
# Procedure, shortened: as §1
# Glc(a1-6)Glc = target: Glc(a1-6)Glc
# Procedure, shortened: as §1
# [15] = target: Glc(b1-3)Glc(b1-3)Glc(b1-3)Glc(b1-3)Glc
# Procedure, shortened: as §1
# [16] = target: Glc(b1-3)Glc(b1-3)Glc(b1-3)Glc(b1-3)Glc(b1-3)Glc(b1-3)Glc(b1-3)Glc(b1-3)Glc(b1-3)Glc(b1-3)Glc
# Procedure, shortened: as §1
# [17] = target: Glc(b1-3)Glc(b1-3)Glc(b1-3)Glc(b1-3)Glc(b1-3)Glc(b1-3)Glc(b1-3)Glc(b1-3)Glc(b1-3)Glc(b1-3)Glc(b1-3)Glc
# Procedure, shortened: as §1
# [18] = target: Glc(b1-3)Glc(b1-3)Glc(b1-3)Glc(b1-3)Glc(b1-3)Glc(b1-3)Glc(b1-3)Glc(b1-3)Glc(b1-3)Glc(b1-3)Glc(b1-3)Glc(b1-3)Glc
# Procedure, shortened: as §1
# [19] = target: Glc(b1-3)Glc(b1-3)Glc(b1-3)Glc(b1-3)Glc(b1-3)Glc(b1-3)Glc(b1-3)[Glc(b1-6)]Glc(b1-3)Glc
# Procedure, shortened: as §1
# [20] = target: Glc(b1-4)Glc(b1-4)Glc(b1-4)Glc(b1-4)Glc(b1-4)Glc(b1-4)Glc(b1-4)Glc(b1-4)Glc
# Procedure, shortened: as §1
# [21] = target: Glc(b1-6)Glc(b1-6)Glc(b1-6)Glc(b1-6)Glc(b1-6)Glc(b1-6)Glc(b1-6)Glc
# Procedure, shortened: as §1
# [22] = target: Glc(b1-6)Glc(b1-6)Glc(b1-6)Glc(b1-6)Glc(b1-6)Glc(b1-6)Glc(b1-6)Glc(b1-6)Glc
# Procedure, shortened: as §1
# [23] = target: Man(b1-4)Man(b1-4)Man(b1-4)Man
# Procedure, shortened: as §1
# [24] = target: Glc(a1-3)Glc(a1-3)Glc(a1-3)Glc
# Procedure, shortened: as §1
# [25] = target: Glc(b1-3)Glc(b1-3)Glc(b1-3)Glc(b1-3)Glc(b1-3)Glc
# Procedure, shortened: as §1
# [26] = target: Glc(b1-4)Glc(b1-4)Glc(b1-4)Glc(b1-4)Glc(b1-4)Glc(b1-4)Glc
# Procedure, shortened: as §1
# Glc(a1-2)Glc = target: Glc(a1-2)Glc
# Procedure, shortened: as §1
# [27] = target: Glc(a1-6)Glc(a1-6)Glc(a1-6)Glc(a1-6)Glc(a1-6)Glc
# Procedure, shortened: as §1
# Glc(b1-2)Glc(b1-2)Glc = target: Glc(b1-2)Glc(b1-2)Glc
# Procedure, shortened: as §1
# [28] = target: Glc(b1-3)Glc(b1-3)Glc(b1-3)Glc(b1-3)Glc(b1-3)Glc(b1-3)[Glc(b1-6)]Glc(b1-3)Glc(b1-3)Glc
# Procedure, shortened: as §1
# [29] = target: Glc(b1-4)Glc(b1-4)Glc(b1-3)Glc(b1-4)Glc(b1-4)Glc(b1-3)Glc
# Procedure, shortened: as §1
# [30] = target: Man(b1-4)Man(b1-4)Man(b1-4)Man(b1-4)Man
# Procedure, shortened: as §1
# Glc(a1-3)Glc(a1-3)Glc = target: Glc(a1-3)Glc(a1-3)Glc
# Procedure, shortened: as §1
# [31] = target: Glc(a1-3)Glc(a1-3)Glc(a1-3)Glc(a1-3)Glc(a1-3)Glc
# Procedure, shortened: as §1
# Glc(b1-2)Glc = target: Glc(b1-2)Glc
# Procedure, shortened: as §1
# [32] = target: Glc(b1-3)Glc(b1-3)Glc(b1-3)Glc(b1-3)Glc(b1-3)Glc(b1-3)Glc(b1-3)Glc
# Procedure, shortened: as §1
# [33] = target: Glc(b1-3)Glc(b1-3)[Glc(b1-6)]Glc(b1-3)Glc(b1-3)Glc(b1-3)Glc(b1-3)Glc(b1-3)Glc(b1-3)Glc
# Procedure, shortened: as §1
# [34] = target: Glc(b1-4)Glc(b1-4)Glc(b1-4)Glc(b1-3)Glc
# Procedure, shortened: as §1
# [35] = target: Glc(b1-6)Glc(b1-6)Glc(b1-6)Glc(b1-6)Glc(b1-6)Glc(b1-6)Glc(b1-6)Glc(b1-6)Glc(b1-6)Glc(b1-6)Glc(b1-6)Glc(b1-6)Glc(b1-6)Glc(b1-6)Glc
# Procedure, shortened: as §1
binder,measurement,setting,value
B1,glycan array binding signal (z-score),Glc(a1-2)Glc(a1-2)Glc,-0.668
same,glycan array binding signal (z-score),[1],-0.662
same,glycan array binding signal (z-score),[2],2.23
same,glycan array binding signal (z-score),[3],3.49
same,glycan array binding signal (z-score),[4],2.77
same,glycan array binding signal (z-score),[5],4.32
same,glycan array binding signal (z-score),[6],-0.192
same,glycan array binding signal (z-score),[7],-0.479
same,glycan array binding signal (z-score),[8],-0.167
same,glycan array binding signal (z-score),[9],-0.398
same,glycan array binding signal (z-score),Glc(b1-6)Glc(b1-6)Glc,-0.248
same,glycan array binding signal (z-score),[10],0.062
B2,glycan array binding signal (z-score),[11],5.02
same,glycan array binding signal (z-score),[12],-0.172
same,glycan array binding signal (z-score),[13],-0.012
same,glycan array binding signal (z-score),[14],-0.337
same,glycan array binding signal (z-score),Glc(b1-4)Glc(b1-4)Glc,-0.412
B3,glycan array binding signal (z-score),Glc(a1-4)Glc,-0.145
same,glycan array binding signal (z-score),Glc(a1-6)Glc,-0.145
same,glycan array binding signal (z-score),[2],-0.145
same,glycan array binding signal (z-score),[15],-0.145
same,glycan array binding signal (z-score),[16],0.976
same,glycan array binding signal (z-score),[17],5
same,glycan array binding signal (z-score),[18],9.53
same,glycan array binding signal (z-score),[19],-0.145
same,glycan array binding signal (z-score),[20],-0.145
same,glycan array binding signal (z-score),[21],-0.145
same,glycan array binding signal (z-score),[22],-0.145
same,glycan array binding signal (z-score),[23],-0.082
B4,glycan array binding signal (z-score),[24],-0.373
same,glycan array binding signal (z-score),[1],-0.363
same,glycan array binding signal (z-score),[25],1.79
same,glycan array binding signal (z-score),[16],3.64
same,glycan array binding signal (z-score),[17],4.46
same,glycan array binding signal (z-score),[18],4.88
same,glycan array binding signal (z-score),[26],-0.373
B5,glycan array binding signal (z-score),Glc(a1-2)Glc,-0.143
same,glycan array binding signal (z-score),[27],-0.143
same,glycan array binding signal (z-score),Glc(b1-2)Glc(b1-2)Glc,-0.143
same,glycan array binding signal (z-score),[3],-0.143
same,glycan array binding signal (z-score),[28],0.047
same,glycan array binding signal (z-score),[29],4.62
same,glycan array binding signal (z-score),Glc(b1-6)Glc(b1-6)Glc,-0.143
same,glycan array binding signal (z-score),[30],0.04
B6,glycan array binding signal (z-score),Glc(a1-2)Glc,-0.981
same,glycan array binding signal (z-score),Glc(a1-3)Glc(a1-3)Glc,-0.977
same,glycan array binding signal (z-score),[31],-0.941
same,glycan array binding signal (z-score),Glc(b1-2)Glc,-0.411
same,glycan array binding signal (z-score),[32],2.06
same,glycan array binding signal (z-score),[33],2.2
same,glycan array binding signal (z-score),[5],2.44
same,glycan array binding signal (z-score),[34],1.17
same,glycan array binding signal (z-score),[35],-0.119
